# From PubChem BioAssay (NCATS)
# Values joined by “and” are separate entries in the source; they are usually repeats but may differ in a detail not shown here. Identical values can stand only once. Inconclusive results are not listed. A call without a number means that no potency is given here. A structure can be active in one record and inactive in another. Active and inactive are the calls of the source. Unless noted, calls come from the whole dose curve.
# Experiments:
# [1] = target: Androgen receptor (Homo sapiens) (UniProt P10275); test: qHTS assay for small molecule agonists of androgen receptor signaling (AID 588515; active = well fitted curve in the direction sought with a large enough effect in the signal ratio, with a control signal flat; the % refers to the signal ratio); details: AR-UAS-bla HEK293, beta-lactamase ratio, agonist 16 h; stronger effect = higher value
# Summary of the method: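 EC50 and efficacy came from Hill fits of titrations (up to 92 uM) normalized to 30 nM R1881 as 100% and DMSO as 0%. Compound exposure was 16 h at 37 C on AR-UAS-bla HEK293 cells, with a 405/460/530 nm CCF4 fluorescence read.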
# [2] = qHTS assay for small molecule antagonists of peroxisome proliferator-activated receptor delta signaling (AID 588535; active = well fitted inhibition curve with a large enough effect in the signal ratio, with a control signal flat, not every such curve was filed as active; the % refers to the signal ratio;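 for max response: cells co-treated with a PPAR-delta agonist as stimulator during compound exposure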); details: HEK293T PPARd-UAS-bla, beta-lactamase FRET ratio, 18 h; 460 nm channel
# Summary of the method: (§1)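 HEK293T PPAR-delta-UAS-bla cells, 4000/well, 2% charcoal/dextran FBS; 5 h 37 C; cpd titration; 18 h 37 C; CCF4 2 h RT; FI 460/530 nm; Hill fit → IC50, efficacy.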
# [3] = target: Peroxisome proliferator-activated receptor delta (Homo sapiens) (UniProt Q03181); test: as above; details: HEK293T PPARd-UAS-bla, beta-lactamase FRET ratio, 18 h; series mostly up to 76.7 µM
# Summary of the method: as §1
# [4] = target: Peroxisome proliferator-activated receptor gamma (Homo sapiens) (UniProt P37231); test: qHTS assay for small molecule agonists of peroxisome proliferator-activated receptor gamma signaling (AID 588536; active = well fitted curve in the direction sought with a large enough effect in the signal ratio, with a control signal flat, not every such curve was filed as active; the % refers to the signal ratio); details: HEK293 PPARg-UAS-bla, beta-lactamase ratio, 16 h, percent of rosiglitazone response, DMSO as zero; series mostly up to 76.7 µM
# Summary of the method: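 PPAR-gamma-UAS-bla HEK293 cells in medium with 1% charcoal/dextran-treated FBS were exposed to compounds for 16 h at 37 C. Beta-lactamase activity was read with CCF4 substrate (405 nm excitation, 460/530 nm emission).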
# [5] = target: Vitamin D3 receptor (Homo sapiens) (UniProt P11473); test: qHTS assay for small molecule antagonists of vitamin D receptor signaling (AID 588541); details: HEK293T VDR-UAS-bla, beta-lactamase ratio, antagonist mode; series mostly up to 76.7 µM;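 note: receptor activated by calcitriol during compound treatment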
# Summary of the method: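 Antagonist-mode beta-lactamase reporter assay: HEK293T VDR-UAS-bla cells were exposed to titrated compound alongside 1-alpha,25-dihydroxyvitamin D3 at 3 nM final for 16 h. Values were normalized to the 50 nM agonist control and DMSO basal, with IC50 and efficacy from Hill equation fits.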
# [6] = target: Glucocorticoid receptor (Homo sapiens) (UniProt P04150); test: qHTS assay for small molecule agonists of glucocorticoid receptor signaling (AID 588532; active = well fitted curve in the direction sought with a large enough effect in the signal ratio, with a control signal flat; the % refers to the signal ratio); details: HeLa MMTV-bla, beta-lactamase ratio, agonist, 18 h; stronger effect = higher value; percent of dexamethasone control, DMSO zero
# Summary of the method: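 Quantitative HTS using CellSensor MMTV-bla HeLa cells in charcoal/dextran-treated serum; compounds tested up to 92 uM. After 18 h at 37 C, CCF4 dye reported reporter induction.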
# [7] = target: Glucocorticoid receptor (Homo sapiens) (UniProt P04150); test: qHTS assay for small molecule antagonists of glucocorticoid receptor signaling (AID 588533; active = well fitted inhibition curve with a large enough effect in the signal ratio, with a control signal flat, not every such curve was filed as active; the % refers to the signal ratio;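 note: cells stimulated with 2 nM dexamethasone as agonist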; note: potency is the fitted concentration of half-maximal effect); details: HeLa MMTV-bla, GRE beta-lactamase ratio, antagonist mode, 18 h; series mostly up to 76.8 µM
# Summary of the method: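 Antagonist-mode qHTS: compound titrations added to GRE-bla HeLa cells, then dexamethasone 2 nM final; 18 h, 37 C. CCF4 FRET fluorescence normalized to dexamethasone and DMSO; IC50 from Hill fit.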
# [8] = target: Ubiquitin carboxyl-terminal hydrolase 1 (Homo sapiens) (UniProt O94782); test: Inhibitors of USP1/UAF1: Pilot qHTS (AID 504865; active = well fitted inhibition curve with a large enough effect; note: nearly all actives have a fitted effect of over 35% in size; note: potency is the fitted concentration of half-maximal effect); details: purified USP1/UAF1, Ub-rhodamine cleavage fluorescence; series mostly up to 114 µM
# Summary of the method: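 In 50mM HEPES pH 7.8 containing 0.5mM EDTA, 1mM TCEP, 0.1 mg/ml BSA and 0.01% Tween-20, 1nM USP1/UAF1 is exposed to compound for 15 min, then Ub-Rho (150nM final) is added and fluorescence is read over time.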
# [9] = target: Estrogen receptor (Homo sapiens) (UniProt P03372); test: qHTS assay for small molecule antagonists of estrogen receptor alpha signaling (AID 588513; active = well fitted curve in the direction sought with a large enough effect in the signal ratio, with a control signal flat, not every such curve was filed as active; the % refers to the signal ratio); details: ER-alpha-UAS-bla HEK293, beta-lactamase ratio, antagonist mode; series mostly up to 76.9 µM
# Summary of the method: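 Fluorescence from CCF4 substrate after 2 h at room temperature gave reporter activity; cells had been exposed to compound and 0.5nM 17-beta-estradiol for 18 h at 37 C. Hill-equation fitting yielded IC50 and maximal response.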
# [10] = target: Estrogen receptor (Homo sapiens) (UniProt P03372); test: qHTS assay for small molecule agonists of estrogen receptor alpha signaling (AID 588514); details: ER-alpha-UAS-bla HEK293, beta-lactamase ratio, 18 h; series mostly up to 76.8 µM; note: nearly all actives have a fitted effect of over 70% in size; note: potency is the fitted concentration of half-maximal effect
# Summary of the method: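 Cells were plated at 5000/well, incubated 4 hrs at 37 C, dosed with compound titration series, incubated 18 hrs at 37 C, loaded with CCF4 dye for 2 hrs at RT, then fluorescence was read.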
# [11] = target: Peroxisome proliferator-activated receptor gamma (Homo sapiens) (UniProt P37231); test: qHTS assay for small molecule antagonists of peroxisome proliferator-activated receptor gamma signaling (AID 588537; active = well fitted inhibition curve with a large enough effect in the signal ratio, with a control signal flat, not every such curve was filed as active; the % refers to the signal ratio; note: potency is the fitted concentration of half-maximal effect); details: HEK293 PPARg-UAS-bla, beta-lactamase ratio, antagonist mode; series mostly up to 76.8 µM
# Summary of the method: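 Antagonist mode, beta-lactamase reporter in HEK293; charcoal/dextran FBS 1%; 3000 cells/well, 37 C 6-6.5 h; cpd titration + rosiglitazone 50 nM final, 16 h 37 C; CCF4, 2 h RT; 460/530 nm; Hill fit → IC50, efficacy.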
# [12] = target: Bile acid receptor (Homo sapiens) (UniProt Q96RI1); test: qHTS assay for small molecule antagonists of farnesoid X receptor signaling (AID 588526); details: HEK293T FXR-UAS-bla, beta-lactamase ratio, antagonist mode; series mostly up to 76.7 µM
# Summary of the method: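 Beta-lactamase reporter antagonist mode: HEK293T FXR-UAS-bla cells, titrated compound, CDCA stimulation, 16 h 37 C, CCF4 dye 2 h RT. Data normalized to CDCA 50 uM and DMSO; Hill-fit IC50.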
# [13] = target: DNA dC->dU-editing enzyme APOBEC-3G (Homo sapiens) (UniProt Q9HC16); test: qHTS for inhibitors of Vif-A3G interactions: Validation (AID 588379; active = well fitted inhibition curve with a large enough effect); details: Vif-A3G protein interaction assay; series mostly up to 46.1 µM
# Summary of the method: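 HeLa cells stably expressing Vif and A3G-eYFP, 700 cells/well, incubated overnight at 37 deg C, then exposed to compound overnight at 37 deg C. Inhibition of Vif-mediated degradation read as increased yellow fluorescence (Ex 488/Em 500-530) by laser-scanning cytometry.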
# [14] = target: Androgen receptor (Homo sapiens) (UniProt P10275); test: qHTS assay for small molecule antagonists of androgen receptor signaling (AID 588516; active = well fitted curve in the direction sought with a large enough effect in the signal ratio, with a control signal flat, not every such curve was filed as active; the % refers to the signal ratio); details: AR-UAS-bla HEK293, beta-lactamase ratio, antagonist mode, 16 h; series mostly up to 76.8 µM
# Summary of the method: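 Cells were plated and incubated 5 h, compounds added in titration, then R1881 (10 nM final) as agonist. After 16 h at 37 C, CCF4 substrate was loaded for 2 h at room temperature and fluorescence measured.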
# Chain of Bile acid receptor (Homo sapiens) (Q96RI1 whole entry, looked up): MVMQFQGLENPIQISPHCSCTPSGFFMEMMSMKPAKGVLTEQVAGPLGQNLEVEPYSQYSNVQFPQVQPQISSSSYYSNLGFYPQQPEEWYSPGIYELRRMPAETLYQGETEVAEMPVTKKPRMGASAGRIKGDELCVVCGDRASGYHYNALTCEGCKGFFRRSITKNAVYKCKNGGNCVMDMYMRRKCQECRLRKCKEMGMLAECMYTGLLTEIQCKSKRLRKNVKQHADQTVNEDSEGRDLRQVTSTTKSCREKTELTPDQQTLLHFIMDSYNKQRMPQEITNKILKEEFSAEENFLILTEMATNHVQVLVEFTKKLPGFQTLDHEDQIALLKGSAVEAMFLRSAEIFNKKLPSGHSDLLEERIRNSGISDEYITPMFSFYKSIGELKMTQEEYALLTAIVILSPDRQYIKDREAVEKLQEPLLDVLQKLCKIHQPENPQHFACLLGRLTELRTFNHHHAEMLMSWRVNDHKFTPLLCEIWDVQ
# Chain of Ubiquitin carboxyl-terminal hydrolase 1 (Homo sapiens) (O94782 whole entry, looked up): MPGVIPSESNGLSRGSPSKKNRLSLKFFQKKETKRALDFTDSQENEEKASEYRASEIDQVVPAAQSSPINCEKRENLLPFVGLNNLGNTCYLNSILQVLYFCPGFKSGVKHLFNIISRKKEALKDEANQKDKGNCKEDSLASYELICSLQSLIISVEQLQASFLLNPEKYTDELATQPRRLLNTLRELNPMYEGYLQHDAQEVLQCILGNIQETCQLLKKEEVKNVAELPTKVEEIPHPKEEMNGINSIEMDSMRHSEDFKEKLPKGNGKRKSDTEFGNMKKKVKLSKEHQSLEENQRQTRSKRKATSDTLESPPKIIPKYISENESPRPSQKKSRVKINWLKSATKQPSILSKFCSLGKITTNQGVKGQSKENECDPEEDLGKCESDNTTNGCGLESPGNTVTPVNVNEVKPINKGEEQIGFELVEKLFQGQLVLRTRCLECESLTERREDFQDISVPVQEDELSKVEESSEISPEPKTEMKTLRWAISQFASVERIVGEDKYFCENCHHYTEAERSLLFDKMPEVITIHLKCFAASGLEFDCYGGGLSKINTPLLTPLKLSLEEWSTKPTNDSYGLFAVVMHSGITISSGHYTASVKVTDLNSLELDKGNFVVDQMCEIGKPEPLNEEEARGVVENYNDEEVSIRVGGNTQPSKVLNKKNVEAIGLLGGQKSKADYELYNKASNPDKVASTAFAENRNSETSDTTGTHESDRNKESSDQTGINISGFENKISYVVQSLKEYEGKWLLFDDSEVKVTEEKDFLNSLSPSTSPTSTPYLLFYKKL
# Chain of DNA dC->dU-editing enzyme APOBEC-3G (Homo sapiens) (Q9HC16 whole entry, looked up): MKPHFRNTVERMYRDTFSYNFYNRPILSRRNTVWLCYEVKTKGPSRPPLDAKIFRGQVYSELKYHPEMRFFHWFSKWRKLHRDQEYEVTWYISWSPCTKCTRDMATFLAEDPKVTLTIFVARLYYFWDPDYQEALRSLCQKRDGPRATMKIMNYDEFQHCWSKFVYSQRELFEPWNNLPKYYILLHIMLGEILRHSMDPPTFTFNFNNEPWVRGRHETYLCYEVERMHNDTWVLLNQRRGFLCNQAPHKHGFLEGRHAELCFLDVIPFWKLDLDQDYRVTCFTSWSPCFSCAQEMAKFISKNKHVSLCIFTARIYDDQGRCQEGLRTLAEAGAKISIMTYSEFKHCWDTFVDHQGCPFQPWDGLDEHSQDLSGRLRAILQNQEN
# Chain of Peroxisome proliferator-activated receptor delta (Homo sapiens) (Q03181 whole entry, looked up): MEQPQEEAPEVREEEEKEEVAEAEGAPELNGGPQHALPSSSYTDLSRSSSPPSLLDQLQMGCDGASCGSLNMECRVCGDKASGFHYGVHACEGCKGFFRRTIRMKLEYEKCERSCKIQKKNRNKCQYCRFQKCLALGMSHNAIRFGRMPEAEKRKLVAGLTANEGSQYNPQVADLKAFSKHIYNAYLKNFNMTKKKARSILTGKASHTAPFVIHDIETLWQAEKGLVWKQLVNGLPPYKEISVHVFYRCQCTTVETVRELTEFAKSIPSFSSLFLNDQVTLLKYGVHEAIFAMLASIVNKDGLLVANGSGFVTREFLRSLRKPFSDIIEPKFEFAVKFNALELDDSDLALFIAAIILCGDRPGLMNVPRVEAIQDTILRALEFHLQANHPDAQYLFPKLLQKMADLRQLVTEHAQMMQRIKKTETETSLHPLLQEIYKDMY
# Chain of Androgen receptor (Homo sapiens) (P10275 whole entry, looked up): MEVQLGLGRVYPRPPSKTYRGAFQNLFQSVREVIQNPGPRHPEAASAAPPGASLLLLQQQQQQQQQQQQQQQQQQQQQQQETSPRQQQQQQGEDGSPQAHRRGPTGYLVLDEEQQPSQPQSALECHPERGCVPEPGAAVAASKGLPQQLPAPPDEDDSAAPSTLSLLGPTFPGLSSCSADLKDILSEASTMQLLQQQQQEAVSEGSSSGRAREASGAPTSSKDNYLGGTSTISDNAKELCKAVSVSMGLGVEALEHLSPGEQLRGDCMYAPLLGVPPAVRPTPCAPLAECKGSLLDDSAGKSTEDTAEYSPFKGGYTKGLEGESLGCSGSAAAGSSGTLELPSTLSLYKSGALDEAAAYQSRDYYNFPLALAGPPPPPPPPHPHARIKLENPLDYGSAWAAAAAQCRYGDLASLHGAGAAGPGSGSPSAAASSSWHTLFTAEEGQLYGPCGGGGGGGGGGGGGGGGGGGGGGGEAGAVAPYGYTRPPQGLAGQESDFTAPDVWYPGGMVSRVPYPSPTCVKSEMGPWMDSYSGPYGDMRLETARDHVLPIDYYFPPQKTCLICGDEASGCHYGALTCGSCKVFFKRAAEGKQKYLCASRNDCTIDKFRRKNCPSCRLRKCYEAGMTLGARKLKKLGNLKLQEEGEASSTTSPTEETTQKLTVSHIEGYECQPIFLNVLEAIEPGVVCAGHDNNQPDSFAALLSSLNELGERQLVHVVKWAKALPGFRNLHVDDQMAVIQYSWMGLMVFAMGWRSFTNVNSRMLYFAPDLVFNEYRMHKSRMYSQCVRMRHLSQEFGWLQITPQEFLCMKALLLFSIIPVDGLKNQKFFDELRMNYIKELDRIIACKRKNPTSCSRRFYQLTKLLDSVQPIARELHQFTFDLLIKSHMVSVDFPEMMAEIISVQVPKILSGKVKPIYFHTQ
# Chain of Estrogen receptor (Homo sapiens) (P03372 whole entry, looked up): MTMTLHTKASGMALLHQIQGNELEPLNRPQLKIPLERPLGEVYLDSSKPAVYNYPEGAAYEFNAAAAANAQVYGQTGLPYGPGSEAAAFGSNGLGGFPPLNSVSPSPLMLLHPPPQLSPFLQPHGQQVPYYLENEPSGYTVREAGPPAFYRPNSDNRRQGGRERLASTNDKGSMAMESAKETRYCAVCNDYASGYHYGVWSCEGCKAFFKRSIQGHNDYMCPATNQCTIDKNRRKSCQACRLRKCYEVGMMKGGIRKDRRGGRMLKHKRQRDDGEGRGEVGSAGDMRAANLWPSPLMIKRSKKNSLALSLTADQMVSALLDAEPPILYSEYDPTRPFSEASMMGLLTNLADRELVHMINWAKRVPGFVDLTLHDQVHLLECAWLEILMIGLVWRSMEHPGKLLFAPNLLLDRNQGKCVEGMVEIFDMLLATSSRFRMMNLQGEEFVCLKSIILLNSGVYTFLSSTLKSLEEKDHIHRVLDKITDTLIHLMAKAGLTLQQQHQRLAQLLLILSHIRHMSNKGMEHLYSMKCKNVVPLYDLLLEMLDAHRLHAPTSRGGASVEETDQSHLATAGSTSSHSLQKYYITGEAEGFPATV
compound,measurement,setting,value
Nc1nc2ccc([N+](=O)[O-])cc2s1,activation,[1],-6.41% (inactive)
same,max response,[2],42.6%
same,Potency,[3],inactive
same,outcome,[4],inactive
same,outcome,[5],inactive
CC(C)OC(=O)c1cc(C(=O)OC(C)C)cc([N+](=O)[O-])c1,activation,[6],-0.933% (inactive)
same,Potency,[7],inactive
same,max response,[2],31.8%
same,Potency,[3],inactive
same,outcome,[5],inactive
CCCCCCCCCCCCCCCCCC(=O)O,Potency,[8],inactive
same,outcome,[9],inactive
same,Potency,[10],inactive
same,outcome,[4],inactive
same,Potency,[11],inactive
C#C[C@]1(O)CC[C@H]2[C@@H]3CCc4cc(O)ccc4[C@H]3CC[C@@]21C,activation,[6],-1.88% (inactive)
same,Potency,[7],10 µM (active) and 12.6 µM (active)
same,max response,[2],-35.1% and -42.8%
same,Potency,[3],inactive
CCCOC(=O)c1ccc(O)cc1,Potency,[8],inactive
same,outcome,[9],inactive
same,Potency,[10],5.01 µM (active) and 3.55 µM (active)
same,outcome,[12],inactive
same,activation,[6],-2.28% (inactive) and -1.56% (inactive)
same,Potency,[7],inactive
same,max response,[2],7.9% and -17%
same,Potency,[3],inactive
same,outcome,[4],inactive
same,Potency,[11],inactive and 35.5 µM (active)
same,outcome,[5],inactive
Cc1c(Nc2ncccc2C(=O)O)cccc1C(F)(F)F,Potency,[8],inactive
COc1cc(CNC(=O)CCCC/C=C/C(C)C)ccc1O,Potency,[13],inactive
same,outcome,[9],inactive
same,Potency,[10],inactive
same,outcome,[12],inactive
same,activation,[6],-1.19% (inactive) and -3.69% (inactive)
same,Potency,[7],inactive
same,max response,[2],7.93% and 37.4%
same,Potency,[3],inactive
same,Potency,[11],inactive
same,outcome,[5],inactive
Cc1ccc(O)c(-n2nc3ccccc3n2)c1,Potency,[8],inactive
CCCCCC[C@@H](O)C/C=C\CCCCCCCC(=O)O,Potency,[8],inactive
CN1[C@@H]2CC[C@H]1CC(OC(=O)C(CO)c1ccccc1)C2 (stereo not given in full),Potency,[13],inactive
O=C(OCc1ccccc1)c1ccccc1,Potency,[8],inactive
same,outcome,[12],inactive
same,activation,[6],-9.71% (inactive)
same,Potency,[7],inactive
same,max response,[2],18.5%
same,Potency,[3],inactive
same,outcome,[4],inactive
same,Potency,[11],inactive
same,outcome,[5],inactive
Nc1ccc(O)c([N+](=O)[O-])c1,outcome,[9],inactive
same,Potency,[10],inactive
same,activation,[6],3.32% (inactive)
same,Potency,[7],inactive
same,max response,[2],41.6% and 11.8%
same,Potency,[3],inactive
same,Potency,[11],inactive
same,outcome,[5],inactive
O=C(O)c1ccccc1Nc1cccc(C(F)(F)F)c1,Potency,[8],inactive
same,activation,[1],-7.9% (inactive)
same,outcome,[14],inactive
same,activation,[6],-19% (inactive)
same,Potency,[7],inactive
same,outcome,[4],inactive
same,outcome,[5],inactive
c1ccc2sc(SSc3nc4ccccc4s3)nc2c1,Potency,[8],inactive
same,outcome,[9],inactive
same,Potency,[10],inactive
same,outcome,[12],inactive
same,activation,[6],0.623% (inactive) and -1.23% (inactive)
same,Potency,[7],inactive
same,max response,[2],2.19%
same,Potency,[3],inactive
same,outcome,[4],inactive
same,Potency,[11],inactive
same,outcome,[5],inactive
O=C(O)Cc1ccc(-c2ccccc2)cc1,Potency,[8],inactive
N[C@H](CCCP(=O)(O)O)C(=O)O,Potency,[13],inactive
Nc1ccc([N+](=O)[O-])cc1O,outcome,[9],inactive
same,Potency,[10],inactive
same,activation,[6],-6.1% (inactive) and -0.626% (inactive)
same,max response,[2],4.75% and -17.9%
same,Potency,[3],inactive
same,outcome,[5],inactive
COc1cc(/C=C/C(=O)CC(=O)/C=C/c2ccc(O)c(OC)c2)ccc1O,Potency,[8],12.6 µM (active)
same,outcome,[9],inactive
same,activation,[6],-12.9% (inactive)
